Source: PubChem
Rows were chosen to be rich in hits. Some 3.1% of all compounds tested hit in one or more screens of this group.
Rtt109 HAT inh: C. albicans Rtt109 histone acetyltransferase inhibition; inhibition, % at 34.9 µM; Q5AAJ8; purified Rtt109/Vps75, ThioGlo CoA-SH fluorescence, 4 h; 330,000 tested, 0.16% active;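 active = inhibition of at least 50% in every replicate; inconclusive = best replicate reaches 50% inhibition but some replicates fall short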
Target sequence (Q5AAJ8 whole entry, looked up): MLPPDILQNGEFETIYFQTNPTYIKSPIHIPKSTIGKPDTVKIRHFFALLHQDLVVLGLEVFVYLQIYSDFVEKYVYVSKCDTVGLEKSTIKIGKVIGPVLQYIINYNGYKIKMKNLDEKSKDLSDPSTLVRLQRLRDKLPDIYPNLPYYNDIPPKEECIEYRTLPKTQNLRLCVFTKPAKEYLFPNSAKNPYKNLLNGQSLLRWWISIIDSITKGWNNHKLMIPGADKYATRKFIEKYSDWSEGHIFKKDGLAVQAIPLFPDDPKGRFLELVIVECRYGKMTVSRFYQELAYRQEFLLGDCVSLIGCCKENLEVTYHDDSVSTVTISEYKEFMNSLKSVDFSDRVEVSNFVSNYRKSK
esBAF inh: blocks esBAF chromatin remodeling in mouse ES cells. Bmi1-luciferase knock-in reporter, 24 h; 100% = twice the neutral-well signal. 350,000 tested, 2% active. reporter increase, % at 12.5 µM. AID 602393; in the data active = activation above about 40%; inconclusive = no clear call, values can overlap the other calls;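 also: a rise in the Bmi1 reporter signal indicates esBAF inhibition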
Statin myotox sup: suppression of simvastatin myotoxicity; C2C12 myotubes + simvastatin, ATP luminescence, 48 h; scaled: DMSO 0, geranylgeraniol control 100; rescue of ATP level, % at 7.49 µM; 330,000 tested, 0.78% active; AID 602340;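 active = mean ATP rescue above about 67%, or every replicate alone reaching that limit, limit read from the data, passing the limit was not always enough; inconclusive = no clear call, values can overlap the other calls; inactive = mean under the limit and some replicate under it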;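 also: myotubes were challenged with 10 µM simvastatin during compound exposure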
MITF act: increases MITF-driven TRPM1 promoter luciferase signal; SK-MEL-5 TRPM1-promoter luciferase, 24 h; % of positive control, neutral wells = 0; activation, % at 12.5 µM; 300,000 tested, 0.75% active;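 active = mean activation of at least 80% with every replicate also reaching 80%; inconclusive = mean reaches 80% but some replicate falls short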
Wnt act: activates Wnt/beta-catenin signaling in a reporter cell assay; AID 743398; activation, % at 9.35 µM; 300,000 tested, 1.2% active; activator, plate reader; in the data active = activation above about 30%, passing the limit was not always enough; inconclusive = no clear call, values can overlap the other calls
Large screens that a line does not name were inactive.

COc1ccc(CCNC(=O)c2ccc3nc(N4CCCCC4)sc3c2)cc1OC	esBAF inh 51.0 (no result: MITF act)
C[C@H]1CN([C@@H](C)CO)S(=O)(=O)c2ccc(-c3ccccc3)cc2O[C@@H]1CN(C)Cc1ccncc1	none (no result: Rtt109 HAT inh, MITF act, Wnt act)
O=C(Nc1cccc(Cl)c1)N1CCc2ccccc2C1	esBAF inh 50.1 (no result: MITF act)
CCCC#Cc1cnc2c(c1)C(=O)N([C@@H](C)CO)C[C@H](C)[C@@H](CN(C)C)O2	none (no result: Rtt109 HAT inh, MITF act, Wnt act)
CC(Sc1nc2ccccc2s1)C(=O)NCc1ccc2c(c1)OCO2 (configuration not stated)	esBAF inh 52
C=CCOC(=O)c1ccc(-n2cnc(C)n2)nc1	none (no result: esBAF inh, Statin myotox sup)
C[C@@H]1CN([C@@H](C)CO)C(=O)c2cc(NC(=O)CCC(F)(F)F)ccc2O[C@@H](C)CCCCO[C@@H]1CN(C)CC1CCCCC1	none (no result: Rtt109 HAT inh, Statin myotox sup, MITF act, Wnt act)
CC(C)(O)C#Cc1ccc(C(=O)Nc2ccc3c(c2)OCO3)s1	esBAF inh 62.9, Wnt act 30.9
Cc1ccc(-c2noc(/C=C/c3ccccc3)n2)cc1	esBAF inh 45.8 (no result: Wnt act)
CCc1ccc(NC(=O)CCCOc2cc(=O)n(C)c3ccccc23)cc1	none (no result: Rtt109 HAT inh, MITF act)
CCn1c(SCC(=O)Nc2ccc(S(=O)(=O)Nc3ccccn3)cc2)nnc1-c1ccncc1	Statin myotox sup 95 (no result: Wnt act)
O=C(Nc1ccccc1)N1C[C@H]2[C@@H](c3ccccc31)[C@H](CO)N2Cc1ccccc1Cl	none (no result: Rtt109 HAT inh, MITF act, Wnt act)
C[C@@H]1CN([C@@H](C)CO)C(=O)c2cc(NC(=O)c3ccccc3)ccc2O[C@@H](C)CCCCO[C@H]1CN(C)Cc1ccc(C(=O)O)cc1	none (no result: Rtt109 HAT inh, Statin myotox sup, MITF act, Wnt act)
O=C(N/N=C\c1cn(-c2ccccc2)nc1-c1ccccc1)c1ccc(Br)o1	none
c1ccc2sc(Nc3nc4cc5c(cc4s3)OCO5)nc2c1	esBAF inh 69 (no result: Wnt act)
C[C@@H](NC(=O)C[C@H]1CC[C@H]2[C@@H](COC[C@H](O)CN2Cc2cc(F)ccc2F)O1)c1ccccc1	none (no result: Rtt109 HAT inh, MITF act, Wnt act)
O=C(O)CSc1nnc2c(n1)[nH]c1ccccc12	none (no result: esBAF inh, Statin myotox sup)
Cc1cc(NC(=O)CCCn2nc([N+](=O)[O-])c(Cl)c2C)no1	Rtt109 HAT inh 52
Cc1ccc2oc(C(=O)Nc3ccc(S(=O)(=O)Nc4onc(C)c4C)cc3)c(C)c2c1	esBAF inh 59
Cc1cc(=O)oc2cc(OCCCC[n+]3ccccc3)ccc12	none (no result: esBAF inh, Statin myotox sup)
CC(=O)c1cccc(NC(=O)NC2CCCCC2)c1	none
COC(=O)[C@H]1[C@H](CO)[C@H]2Cn3c(ccc(-c4cccc(F)c4)c3=O)[C@H]2N1CC1CC1	none (no result: Rtt109 HAT inh, MITF act, Wnt act)
C[C@H](CO)N1C[C@H](C)[C@@H](CN(C)C(=O)C2CCCCC2)Oc2ncc(C#CC3CC3)cc2C1=O	none (no result: Rtt109 HAT inh, esBAF inh, MITF act, Wnt act)
CCCN1C(=O)/C(=C\C=C2/Sc3ccccc3N2CCO)SC1=S	none
O=c1cccc2n1Cc1cc3ccccc3nc1-2	esBAF inh 53, Wnt act 39
O=C(CCN1CCCCC1)N[C@@H]1C=C[C@H](CC(=O)N2CCC(Cc3ccccc3)CC2)O[C@@H]1CO	none (no result: Rtt109 HAT inh, MITF act, Wnt act)
Cc1ccc(OCCn2c(=O)n(C)c3ccccc32)cc1	esBAF inh 84.5
Cn1c(=O)cc(OCCCC(=O)Nc2ccc3c(c2)OCCO3)c2ccccc21	Wnt act 64
Cc1cccc(NC(=O)/C(C#N)=C/c2ccc(Cl)cc2)n1	none
O=C(Nc1nccs1)c1ccc(COc2ccccc2Br)o1	esBAF inh 50 (no result: Wnt act)
C[C@H]1CN([C@@H](C)CO)C(=O)c2cccc(NC(=O)C3CCCCC3)c2O[C@@H]1CN(C)CC1CC1	none (no result: Rtt109 HAT inh, MITF act, Wnt act)
NC(=O)C1CC(=O)N(c2ccc(OCC(=O)Nc3ccc(F)cc3)cc2)C1 (configuration not stated)	none
O=C(Cn1c(=O)oc2ccccc21)Nc1ccc2c(c1)OCCO2	none (no result: Statin myotox sup, MITF act)
CC(C)C[C@H](NC(=O)c1[nH]cnc1C(=O)N[C@@H](Cc1ccccc1)C(=O)OCc1ccccc1)C(=O)OCc1ccccc1	Statin myotox sup 137
Cc1cc(/C=C2/NC(=O)N(c3ccccc3)C2=O)c(C)n1-c1cccnc1	esBAF inh 71, Wnt act 37 (no result: Rtt109 HAT inh)
CC(=O)Nc1ccc(S(=O)(=O)Nc2ccc3nc(C)sc3c2)cc1	Statin myotox sup 90 (no result: esBAF inh)
COCC(=O)N1C[C@@H]2[C@H](c3ccccc31)[C@H](CO)N2Cc1ccc(OC)cc1	none (no result: Rtt109 HAT inh, MITF act, Wnt act)
O=[N+]([O-])c1ccc2nc(C(O)C(O)c3nc4ccc([N+](=O)[O-])cc4[nH]3)[nH]c2c1 (configuration not stated)	none
CCCNC(=O)Nc1ccc2c(c1)C(=O)N(C)C[C@H](OC)[C@@H](C)CN(C(=O)c1ccccc1F)[C@H](C)CO2	none (no result: Rtt109 HAT inh, MITF act, Wnt act)
C[C@H](CO)N1C[C@H](C)[C@@H](CN(C)Cc2cncnc2)Oc2cc(/C=C/c3ccccc3)ccc2S1(=O)=O	none (no result: Rtt109 HAT inh, MITF act, Wnt act)
C[C@H](CO)N1C[C@H](C)[C@H](CN(C)C)Oc2ccc(NS(=O)(=O)c3cccs3)cc2C1=O	none (no result: Rtt109 HAT inh, MITF act, Wnt act)
O=C1NC(=O)C2(CCc3ccccc32)N1 (configuration not stated)	Statin myotox sup 65
CC(=O)Nc1cccc(NC(=O)c2cccc3cccnc23)c1	none
COc1ccc(C2CC(c3ccc(OC)c(OC)c3)=NN2S(C)(=O)=O)cc1 (configuration not stated)	esBAF inh 71, MITF act 87, Wnt act 45
O=C(Nc1ccc(Nc2ccccc2)cc1)c1ccco1	esBAF inh inconclusive (no result: Wnt act)
C[C@H](CO)N1C[C@H](C)[C@@H](CN(C)C(=O)c2ccccc2)Oc2ncc(C3=CCCCC3)cc2C1=O	none (no result: Rtt109 HAT inh, MITF act, Wnt act)
Cc1c(C(=O)Nc2nccs2)oc2ccc(Br)cc12	esBAF inh 72
O=C(CCn1c(=O)oc2ccccc21)N1CCc2ccccc21	esBAF inh 41
COC(=O)c1ccc(CN2C(=O)NC3(CCCCC3)C2=O)cc1	esBAF inh 72
Cc1ccc(OCC(=O)Nc2ccccc2[N+](=O)[O-])c(Br)c1	Wnt act 64 (no result: esBAF inh, Statin myotox sup)
Cc1nnc(SCC(=O)N/N=C/c2cn(-c3ccccc3)nc2-c2ccccc2)n1-c1ccccc1	esBAF inh 63 (no result: Wnt act)
C(=C\c1nc(-c2cccnc2)no1)/c1ccccc1	Wnt act 48.5
O=C(c1ccc2nc(N3CCOCC3)sc2c1)N1CCCC1	none (no result: Statin myotox sup)
O=C(Nc1ccc2nsnc2c1)NC1CCCCC1	esBAF inh 60 (no result: Wnt act)
O=C(Nc1cccc(Cl)c1)NC1CCCCC1	none (no result: esBAF inh, Statin myotox sup, MITF act, Wnt act)
COc1cccc(/C=C2\CCc3ccccc3C2=O)c1	Wnt act 35
C[C@@H]1CN([C@@H](C)CO)C(=O)Cc2cc(NC(=O)Cc3cn(C)c4ccccc34)ccc2O[C@H]1CN(C)Cc1ccc(Cl)c(Cl)c1	Statin myotox sup 71.8 (no result: Rtt109 HAT inh, MITF act, Wnt act)
CCCCCOc1ccc(CN2CCOCC2)cc1Cl	esBAF inh 49.8 (no result: Statin myotox sup, MITF act)
CN(C)C(=O)c1cccc(-c2ccc3c(c2)[C@@H]2[C@@H](CCN2C(=O)C2CCCCC2)[C@H](CO)N3)c1	none (no result: Rtt109 HAT inh, MITF act, Wnt act)
C[C@H]1CN([C@@H](C)CO)C(=O)c2cccc(NC(=O)C3CCOCC3)c2O[C@H]1CN(C)Cc1ccc(C(F)(F)F)cc1	none (no result: Rtt109 HAT inh, MITF act, Wnt act)
c1ccc(Nc2nc(-c3cccs3)cs2)nc1	Statin myotox sup 148 (no result: MITF act)
COc1ccccc1-c1c(C(F)(F)F)oc2cc(OC(=O)c3ccc([N+](=O)[O-])cc3)ccc2c1=O	esBAF inh 66.7 (no result: Statin myotox sup)
Clc1ccccc1Cn1nnc(-c2cccs2)n1	esBAF inh 56 (no result: Wnt act)
